From the supplement of paper PMC10849652
The full data set covers some 8,800 targets. This sample favours those with a hit. About 0.5% of all pairs of compound and target were hits.

What was measured:
Experiment in all cases: log2 fold change, soluble protein after heating vs DMSO (PISA); higher = thermal stabilisation; K562 lysate, 10 uM; active = over 0.2 and 3.5 SD of the protein, either way, in both replicates (recomputed)
[1] = compound: C1=CC=C(C=C1)[C@H](COC2=CC3=C(C=C2)NC(=O)N3)NC(=O)C4=CC=CN(C4=O)CC5=CC(=C(C=C5)F)F
In short: (§1)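 K562 pellets were dounce-homogenised in PBS pH 7.4 containing 1 mM MgCl2, and the crude extract, at 1 mg/mL protein, was exposed to 10 μM compound for 30 min. Aliquots were heated for 3 min across 48°C-58°C, pooled, brought to 0.5% NP-40 at 4°C and spun at 21,000xg for 90 min, with the supernatant taken as soluble protein. TMTpro 16plex LC-MS/MS with equalised channel sums quantified that protein. Values are log-two fold changes in thermal stability relative to solvent controls, taken from duplicates.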

[2] = compound: CC1=C(SC2=C1C(=N[C@H](C3=NN=C(N32)C)CC(=O)N)C4=CC=C(C=C4)Cl)C
In short: as §1

[3] = compound: CC1=C2C(=CC=C1)N=C(N(C2=O)C3=CC=CC=C3C)CN4C=NC5=C(N=CN=C54)N
In short: as §1

[4] = compound: Cc1sc2c(c1C)C(c1ccc(Cl)cc1)=N[C@@H](CC(=O)OC(C)(C)C)c1nnc(C)n1-2
In short: as §1

[5] = compound: c1ccc([C@@H]2C[C@H]2NC2CCNCC2)cc1
In short: as §1

Measured: log2 fold change

CYCS (UniProt P99999)
Chain of UniProt P99999 (P99999 whole entry, looked up): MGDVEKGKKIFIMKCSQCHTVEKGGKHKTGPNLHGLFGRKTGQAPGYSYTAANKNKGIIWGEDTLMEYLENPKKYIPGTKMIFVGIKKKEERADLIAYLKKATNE
inactive: [1] -0.013 | [2] 0.016 | [3] 0.002 | [4] 0.002 | [5] -0.01

CLCN3 isoform 2 (UniProt P51790)
Chain of UniProt P51790 (P51790 whole entry, looked up): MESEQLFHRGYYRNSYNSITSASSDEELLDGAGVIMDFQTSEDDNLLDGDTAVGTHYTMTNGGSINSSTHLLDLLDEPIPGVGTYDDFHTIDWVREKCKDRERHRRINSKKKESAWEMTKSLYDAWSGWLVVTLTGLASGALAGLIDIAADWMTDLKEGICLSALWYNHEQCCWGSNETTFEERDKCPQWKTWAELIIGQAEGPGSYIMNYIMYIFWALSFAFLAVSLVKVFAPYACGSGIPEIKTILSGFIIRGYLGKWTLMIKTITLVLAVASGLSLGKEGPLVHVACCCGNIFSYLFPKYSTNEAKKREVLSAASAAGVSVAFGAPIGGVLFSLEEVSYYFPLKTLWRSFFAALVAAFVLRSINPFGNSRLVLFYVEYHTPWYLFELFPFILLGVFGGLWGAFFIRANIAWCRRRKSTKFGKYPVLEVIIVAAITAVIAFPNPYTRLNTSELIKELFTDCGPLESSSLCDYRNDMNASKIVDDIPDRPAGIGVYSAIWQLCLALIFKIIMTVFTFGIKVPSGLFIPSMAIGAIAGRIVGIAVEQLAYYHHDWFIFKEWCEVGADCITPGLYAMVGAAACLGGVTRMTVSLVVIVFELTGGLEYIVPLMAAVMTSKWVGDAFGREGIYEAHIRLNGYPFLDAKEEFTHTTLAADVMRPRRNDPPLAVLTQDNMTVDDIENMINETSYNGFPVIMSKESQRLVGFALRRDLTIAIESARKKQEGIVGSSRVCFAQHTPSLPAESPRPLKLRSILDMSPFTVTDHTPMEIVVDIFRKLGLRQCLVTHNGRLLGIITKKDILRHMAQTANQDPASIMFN
inactive: [1] 0.033 | [2] 0.017 | [3] 0.053 | [4] -0.015 | [5] 0.033

DCP1A (UniProt Q9NPI6)
Chain of UniProt Q9NPI6 (Q9NPI6 whole entry, looked up): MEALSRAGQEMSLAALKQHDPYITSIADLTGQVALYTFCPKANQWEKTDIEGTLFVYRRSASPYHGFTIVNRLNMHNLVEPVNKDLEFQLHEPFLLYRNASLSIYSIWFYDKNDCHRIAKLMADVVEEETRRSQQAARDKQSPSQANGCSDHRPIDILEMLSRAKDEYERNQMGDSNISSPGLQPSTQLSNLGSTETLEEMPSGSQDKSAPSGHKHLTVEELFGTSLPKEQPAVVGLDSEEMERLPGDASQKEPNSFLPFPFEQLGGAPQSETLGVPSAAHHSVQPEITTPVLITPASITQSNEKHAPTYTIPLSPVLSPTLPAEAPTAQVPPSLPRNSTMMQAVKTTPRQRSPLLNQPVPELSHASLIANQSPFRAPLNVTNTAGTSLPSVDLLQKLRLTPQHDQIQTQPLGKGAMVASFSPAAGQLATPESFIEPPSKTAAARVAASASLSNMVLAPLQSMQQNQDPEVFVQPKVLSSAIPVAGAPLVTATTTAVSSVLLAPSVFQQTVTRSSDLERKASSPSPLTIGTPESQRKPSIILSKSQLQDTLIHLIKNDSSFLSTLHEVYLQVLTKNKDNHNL
inactive: [1] -0.011 | [2] -0.031 | [3] 0.025 | [4] 0.018 | [5] -0.026

DGCR8 (UniProt Q8WYQ5)
inactive: [1] -0.05 | [2] 0.063 | [3] 0.004 | [4] 0.029 | [5] 0.017

DIAPH1 (UniProt H9KV28)
inactive: [1] 0.009 | [2] 0.023 | [3] 0.007 | [5] -0.117

DNAJC1 (UniProt Q96KC8)
Chain of UniProt Q96KC8 (Q96KC8 whole entry, looked up): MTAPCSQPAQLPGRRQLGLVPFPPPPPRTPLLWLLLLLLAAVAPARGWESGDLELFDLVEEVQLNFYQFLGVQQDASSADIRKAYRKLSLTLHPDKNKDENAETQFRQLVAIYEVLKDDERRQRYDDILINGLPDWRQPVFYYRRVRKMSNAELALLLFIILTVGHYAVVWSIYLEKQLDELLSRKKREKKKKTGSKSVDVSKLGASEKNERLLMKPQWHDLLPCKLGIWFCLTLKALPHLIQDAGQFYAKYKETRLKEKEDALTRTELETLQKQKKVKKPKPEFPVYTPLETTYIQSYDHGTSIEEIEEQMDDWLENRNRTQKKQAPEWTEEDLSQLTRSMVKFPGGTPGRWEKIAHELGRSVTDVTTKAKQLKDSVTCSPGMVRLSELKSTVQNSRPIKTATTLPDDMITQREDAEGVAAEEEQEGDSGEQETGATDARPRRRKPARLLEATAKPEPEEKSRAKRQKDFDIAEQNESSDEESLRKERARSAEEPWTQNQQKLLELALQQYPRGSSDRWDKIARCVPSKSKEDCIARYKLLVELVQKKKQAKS
inactive: [1] -0.113 | [2] -0.021 | [3] 0.039 | [4] -0.011 | [5] 0.021

DDX20 (UniProt Q9UHI6)
Chain of UniProt Q9UHI6 (Q9UHI6 whole entry, looked up): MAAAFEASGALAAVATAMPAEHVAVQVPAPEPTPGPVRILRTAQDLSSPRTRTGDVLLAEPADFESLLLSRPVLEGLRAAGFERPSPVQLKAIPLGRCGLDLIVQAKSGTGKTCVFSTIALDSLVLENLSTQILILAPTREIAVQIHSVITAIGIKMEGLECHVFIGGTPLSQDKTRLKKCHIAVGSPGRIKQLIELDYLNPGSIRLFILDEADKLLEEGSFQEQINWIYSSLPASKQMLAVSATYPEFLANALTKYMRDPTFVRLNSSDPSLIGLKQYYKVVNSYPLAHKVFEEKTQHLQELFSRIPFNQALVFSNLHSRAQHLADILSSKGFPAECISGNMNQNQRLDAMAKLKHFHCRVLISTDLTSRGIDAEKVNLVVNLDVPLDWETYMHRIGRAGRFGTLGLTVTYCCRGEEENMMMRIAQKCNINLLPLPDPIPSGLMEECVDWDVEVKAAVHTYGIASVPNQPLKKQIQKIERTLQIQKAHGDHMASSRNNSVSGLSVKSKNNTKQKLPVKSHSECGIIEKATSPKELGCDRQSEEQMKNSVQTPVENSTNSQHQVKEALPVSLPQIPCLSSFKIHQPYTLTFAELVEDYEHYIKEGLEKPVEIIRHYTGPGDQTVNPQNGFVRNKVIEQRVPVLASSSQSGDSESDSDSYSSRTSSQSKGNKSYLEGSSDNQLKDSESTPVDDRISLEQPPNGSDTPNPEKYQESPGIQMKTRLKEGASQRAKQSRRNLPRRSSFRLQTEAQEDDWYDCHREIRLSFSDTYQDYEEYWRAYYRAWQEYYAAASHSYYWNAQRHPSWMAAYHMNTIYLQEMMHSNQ
inactive: [1] -0.008 | [2] -0.064 | [3] -0.006 | [4] 0.027 | [5] 0.077

DNAH10 (UniProt Q8IVF4)
inactive: [1] 0.069 | [2] 0.014 | [3] 0.095 | [4] -0.081 | [5] -0.274

DBF4 (UniProt Q9UBU7)
Chain of UniProt Q9UBU7 (Q9UBU7 whole entry, looked up): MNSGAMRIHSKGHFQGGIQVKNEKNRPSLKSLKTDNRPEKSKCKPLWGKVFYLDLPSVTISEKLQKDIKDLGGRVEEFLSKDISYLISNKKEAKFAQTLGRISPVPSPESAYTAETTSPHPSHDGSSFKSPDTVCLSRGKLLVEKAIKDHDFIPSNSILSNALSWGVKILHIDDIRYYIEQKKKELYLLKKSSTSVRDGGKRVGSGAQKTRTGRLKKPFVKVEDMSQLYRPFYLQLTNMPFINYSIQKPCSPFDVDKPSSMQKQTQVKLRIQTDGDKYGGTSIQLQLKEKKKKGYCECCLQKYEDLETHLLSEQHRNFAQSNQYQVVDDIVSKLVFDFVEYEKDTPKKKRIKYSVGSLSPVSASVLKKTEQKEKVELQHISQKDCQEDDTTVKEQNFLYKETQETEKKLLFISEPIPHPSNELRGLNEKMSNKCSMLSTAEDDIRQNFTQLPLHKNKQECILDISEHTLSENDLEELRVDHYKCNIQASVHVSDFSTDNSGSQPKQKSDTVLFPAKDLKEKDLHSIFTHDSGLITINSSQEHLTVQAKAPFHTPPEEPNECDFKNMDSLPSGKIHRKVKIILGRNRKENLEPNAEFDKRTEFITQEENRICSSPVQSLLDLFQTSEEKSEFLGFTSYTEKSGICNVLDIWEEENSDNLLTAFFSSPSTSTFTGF
inactive: [1] 0.073 | [2] 0.002 | [3] 0.071 | [4] 0.113 | [5] 0.078

CRABP2 (UniProt P29373)
Chain of UniProt P29373 (P29373 whole entry, looked up): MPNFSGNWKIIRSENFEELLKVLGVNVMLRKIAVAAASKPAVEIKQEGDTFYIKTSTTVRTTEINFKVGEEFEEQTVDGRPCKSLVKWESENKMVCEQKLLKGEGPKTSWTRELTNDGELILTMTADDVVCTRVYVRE
inactive: [1] -0.057 | [2] -0.051 | [3] 0.055 | [4] -0.172 | [5] -0.001

DOK1 (UniProt Q99704)
inactive: [1] 0.048 | [2] -0.024 | [3] -0.005 | [4] 0.064 | [5] -0.036

COG5 isoform 2 (UniProt Q9UP83)
Chain of UniProt Q9UP83 (Q9UP83 whole entry, looked up): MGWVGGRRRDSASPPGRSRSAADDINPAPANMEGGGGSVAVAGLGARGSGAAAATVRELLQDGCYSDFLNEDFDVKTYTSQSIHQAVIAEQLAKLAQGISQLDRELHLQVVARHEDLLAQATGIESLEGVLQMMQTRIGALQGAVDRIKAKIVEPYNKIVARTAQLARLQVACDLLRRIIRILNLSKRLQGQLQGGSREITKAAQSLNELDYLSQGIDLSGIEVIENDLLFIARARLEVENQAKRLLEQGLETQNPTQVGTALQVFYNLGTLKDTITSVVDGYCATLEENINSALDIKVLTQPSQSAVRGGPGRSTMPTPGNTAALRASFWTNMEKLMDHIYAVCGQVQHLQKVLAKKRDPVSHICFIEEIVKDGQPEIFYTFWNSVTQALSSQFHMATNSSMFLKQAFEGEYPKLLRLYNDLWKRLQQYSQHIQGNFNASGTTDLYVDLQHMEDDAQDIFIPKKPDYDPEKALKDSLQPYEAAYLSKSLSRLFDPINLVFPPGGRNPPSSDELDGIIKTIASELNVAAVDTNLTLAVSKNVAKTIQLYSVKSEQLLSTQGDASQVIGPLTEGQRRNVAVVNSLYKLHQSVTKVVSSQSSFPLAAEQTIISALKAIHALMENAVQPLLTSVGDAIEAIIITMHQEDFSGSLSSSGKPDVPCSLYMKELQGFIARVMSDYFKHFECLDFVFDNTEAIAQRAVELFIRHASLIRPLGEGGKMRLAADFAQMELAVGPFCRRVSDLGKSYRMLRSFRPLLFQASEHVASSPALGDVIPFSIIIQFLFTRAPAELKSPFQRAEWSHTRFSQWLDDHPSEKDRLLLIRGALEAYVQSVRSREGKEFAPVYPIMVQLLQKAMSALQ
inactive: [1] 0.034 | [2] 0.045 | [3] -0.042 | [4] -0.003 | [5] 0.033

DDX39A (UniProt O00148)
Chain of UniProt O00148 (O00148 whole entry, looked up): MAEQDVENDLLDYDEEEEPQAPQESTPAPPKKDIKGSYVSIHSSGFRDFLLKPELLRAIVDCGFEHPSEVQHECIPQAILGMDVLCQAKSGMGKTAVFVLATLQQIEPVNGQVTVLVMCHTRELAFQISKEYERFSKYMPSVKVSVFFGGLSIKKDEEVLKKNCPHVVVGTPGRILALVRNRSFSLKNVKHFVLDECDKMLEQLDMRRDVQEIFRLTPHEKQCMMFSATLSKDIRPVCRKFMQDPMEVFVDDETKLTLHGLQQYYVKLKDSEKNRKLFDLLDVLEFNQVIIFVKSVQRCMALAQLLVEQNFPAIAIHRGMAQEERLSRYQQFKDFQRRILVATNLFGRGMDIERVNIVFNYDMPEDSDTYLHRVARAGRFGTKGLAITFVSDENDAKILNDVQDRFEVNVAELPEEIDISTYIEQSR
inactive: [1] -0.022 | [2] -0.018 | [3] 0.02 | [4] -0.016 | [5] 0

DLGAP5 (UniProt Q15398)
inactive: [1] 0.029 | [2] -0.006 | [3] 0.009 | [4] -0.036 | [5] -0.015

DPM1 (UniProt O60762)
inactive: [1] -0.01 | [2] 0.048 | [3] 0.022 | [4] 0.073 | [5] 0.093

CSNK2A1 (UniProt P68400)
inactive: [1] -0.004 | [2] 0.012 | [3] -0.119 | [4] 0.034 | [5] 0.005

DCUN1D4 isoform 3 (UniProt Q92564)
inactive: [1] 0.084 | [2] 0.087 | [3] 0.055 | [4] -0.139 | [5] 0.055
